Whole data set: some 18,000 sequences, median “log2 normalized intensity” near 0.36, cut for the highest 2% near 7.3. The entries come from a sample that favours the highest values as a whole.
molecular target: T1, HNF4alpha8 (COS-7 nuclear extract) (Homo sapiens, UniProt P41235-5 1-452); assay: protein-binding microarray; COS-7 nuclear extract on double-stranded Agilent 4x180k PBM; binding buffer, salt, pH and temperature not given in the material; high values mean tight binding; settings: chain copies: 2; label: 3' end of strand 1 on the slide; dsDNA, one strand shown
T1 sequence: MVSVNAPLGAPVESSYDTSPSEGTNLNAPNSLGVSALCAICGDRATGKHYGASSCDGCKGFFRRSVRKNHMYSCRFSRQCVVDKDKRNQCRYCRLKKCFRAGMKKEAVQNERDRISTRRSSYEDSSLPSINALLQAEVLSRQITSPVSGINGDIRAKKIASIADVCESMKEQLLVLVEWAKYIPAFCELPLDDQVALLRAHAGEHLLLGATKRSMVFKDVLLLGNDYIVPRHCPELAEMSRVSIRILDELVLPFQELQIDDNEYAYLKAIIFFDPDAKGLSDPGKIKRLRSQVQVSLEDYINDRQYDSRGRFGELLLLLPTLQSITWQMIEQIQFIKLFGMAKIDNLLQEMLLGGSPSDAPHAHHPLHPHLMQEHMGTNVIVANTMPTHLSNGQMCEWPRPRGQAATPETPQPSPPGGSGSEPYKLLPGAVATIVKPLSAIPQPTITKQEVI
Summary of the method: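 The binding signal is Agilent software's gProcessedSignal after background correction and normalization. Arrays were a custom Agilent SurePrint G3 4x180k design of double-stranded ~60-nt oligonucleotides with ~44,000 test sequences in quadruplicate, probed with nuclear extracts of COS-7 cells transiently expressing a human HNF4α isoform. Scans were made at 2-µm resolution on an Agilent G2565CA scanner.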

| Sequence | binding signal [log2 normalized intensity] |
| --- | --- |
| GCCAAAGGTCAGAGTTGAACCCTTGGGGCTGCCTAGGGAGATTAGAGTATCGGTCGA | 4.38 |
| TGATTATTTGTGAAGGCATTATTGGTGAAAGCCTAGGGAGATTAGAGTATCGGTCGA | 0.974 |
| CTGGACTATGCCTTGAACTTTAAGGCACCTGCCTAGGGAGATTAGAGTATCGGTCGA | 1.67 |
| TCACTGTAACCTTTGCCCCCCAAGTTGAAGGCCTAGGGAGATTAGAGTATCGGTCGA | 7.68 |
| CAGTTTGACCTTTGCATTCTTACCCAAGCCGCCTAGGGAGATTAGAGTATCGGTCGA | 5.1 |
| TTGTGGCAGTGAGAACAGGTTCATTCTTTAGCCTAGGGAGATTAGAGTATCGGTCGA | 0.687 |
| CTGGGGCCACCCTCCTCTCTGGGTCAAAGGGCCTAGGGAGATTAGAGTATCGGTCGA | 5.36 |
| TTCAGCCGCTTTGAGGTCAATGGTAGAAAAGCCTAGGGAGATTAGAGTATCGGTCGA | 1.85 |
| CAGGGAGCCCTTATATCCACATGGGTCCAAGCCTAGGGAGATTAGAGTATCGGTCGA | 3.03 |
| ACCCCACTTTGGTTCACCGCTCACTGCTCCGCCTAGGGAGATTAGAGTATCGGTCGA | -0.611 |
| TCAGGGGTCAATGTGCACATTCGAAGTTTTGCCTAGGGAGATTAGAGTATCGGTCGA | 4.86 |
| ACTGCCATTGATAATTCAGTTTCATTGCACGCCTAGGGAGATTAGAGTATCGGTCGA | -0.131 |
| ATGACCTCTTTTAGTAACTGACTTTAACTTGCCTAGGGAGATTAGAGTATCGGTCGA | 1.03 |
| AGAAGTTGGACTTTGTACATTCCAAATACGGCCTAGGGAGATTAGAGTATCGGTCGA | 7.64 |
| CAAAGCATAGCAAGAGTGACCTTTGCTCCAGCCTAGGGAGATTAGAGTATCGGTCGA | 9 |
| CCTGAGCCTGGACCTTGGAATGTCAAGATTGCCTAGGGAGATTAGAGTATCGGTCGA | 3.05 |
| CAAAACTTTAGGACTTTGAACCTTGGGTCTGCCTAGGGAGATTAGAGTATCGGTCGA | 7.83 |
| AATACGACCTTTGGACAGGGTGACGTCATTGCCTAGGGAGATTAGAGTATCGGTCGA | 6.84 |
| CAGAGCTGTCGTCCCAGGGCAAAGGTCACCGCCTAGGGAGATTAGAGTATCGGTCGA | 8.47 |
| TGCCTTATCTGGTTCAAAGGTCATTTCTGCGCCTAGGGAGATTAGAGTATCGGTCGA | 7.61 |
| ATAAGGTAACAGGCCAAAGGGCAAGAACAAGCCTAGGGAGATTAGAGTATCGGTCGA | 3.1 |
| CCCTTTGACCTCTGCTTCCTGCTACAGAGCGCCTAGGGAGATTAGAGTATCGGTCGA | 2.76 |
| CTGTTTCTTTGTGTGTCAACAGAGTGCTTAGCCTAGGGAGATTAGAGTATCGGTCGA | 1.48 |
| CTCAGTCATACCACATGGATGGATTCAGATGCCTAGGGAGATTAGAGTATCGGTCGA | 0.256 |
| GGTGGGCTGCTCCCAGTGCCCTTTGAACTCGCCTAGGGAGATTAGAGTATCGGTCGA | 8.91 |
| ATTGTGAAACGTTTGAATTCTTGCCTATCCGCCTAGGGAGATTAGAGTATCGGTCGA | -0.841 |
| TCATTTCTGCTTGCAACCAAAGGAGTCCTGGCCTAGGGAGATTAGAGTATCGGTCGA | -0.447 |
| CCTTTGCCCTCCAAACTGAGAGATTTTTTCGCCTAGGGAGATTAGAGTATCGGTCGA | 1.05 |
| TGTTAGCAGAAACCATCTGGCTTGGCCCCCGCCTAGGGAGATTAGAGTATCGGTCGA | 4.14 |

— publication PMC10726135, “HNF4α isoforms regulate the circadian balance between carbohydrate and lipid metabolism in the liver”
